Measurements taken from PubChem BioAssay AID1159580 (chemical genetic matrix, 2015).
The campaign covered roughly 5,500 compounds. About 2,000 (36%) were called active. About 18% were inconclusive and are not listed. Cut-off read from the data, not from the text of the source: active = normalized growth mostly below about 0.91 (no sharp cut-off); inconclusive = no clear call, values can overlap the other calls; inactive = mostly above about 0.92. Some of the results follow.

Test: chemical genetic growth profiling, strain panel (AID 1159580);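 note: tested at 20 µM; growth read once vehicle control cultures reached saturation at 30 °C; 1 = growth at the plate median or of vehicle wells; lower values mean less growth of the strain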
Conditions: growth OD

Measured: normalized growth

COC(C)(C)CCC[C@H](C)C/C=C/C(C)=C/C(=O)OC(C)C
inactive: S. cerevisiae deletion strains, locus YJR075W, strain HOC1, active compounds read low 1.02 | S. cerevisiae deletion strains, locus YKL009W, strain mrt4, active compounds read low 0.979 | S. cerevisiae deletion strains, locus YKL068W, active compounds read low 1.01 | S. cerevisiae deletion strains, locus YKL085W, strain MDH1 (second series), active compounds read low 1 | S. cerevisiae deletion strains, locus YKL085W, strain MDH1, active compounds read low 1 | S. cerevisiae deletion strains, locus YKL160W, strain elf1, active compounds read low 1.02 | S. cerevisiae deletion strains, locus YKL190W, strain CNB1, active compounds read low 0.985 | S. cerevisiae deletion strains, locus YKR001C, strain vps1, active compounds read low 1.03 | S. cerevisiae deletion strains, locus YKR026C, strain gcn3, active compounds read low 1.02 | S. cerevisiae deletion strains, locus YKR091W, strain srl3, active compounds read low 1.02 | S. cerevisiae deletion strains, locus YLL001W, strain dnm1, active compounds read low 1.01 | S. cerevisiae deletion strains, locus YLL026W, active compounds read low 1.01 | S. cerevisiae deletion strains, locus YLL041C, strain sdh2, active compounds read low 1 | S. cerevisiae deletion strains, locus YLR027C, strain aat2, active compounds read low 1.01 | S. cerevisiae deletion strains, locus YLR039C, strain RIC1, active compounds read low 1.04 | S. cerevisiae deletion strains, locus YLR058C, strain SHM2, active compounds read low 1 | S. cerevisiae deletion strains, locus YLR102C, strain apc9, active compounds read low 1.02 | S. cerevisiae deletion strains, locus YLR113W, strain HOG1, active compounds read low 0.971 | S. cerevisiae deletion strains, locus YLR221C, strain rsa3, active compounds read low 0.973 | S. cerevisiae deletion strains, locus YLR258W, strain gsy2, active compounds read low 1.03 | S. cerevisiae deletion strains, locus YLR262C, strain YPT6 (second series), active compounds read low 0.953 | S. cerevisiae deletion strains, locus YLR262C, strain YPT6, active compounds read low 1.06 | S. cerevisiae deletion strains, locus YLR268W, strain sec22, active compounds read low 1.05 | S. cerevisiae deletion strains, locus YLR320W, strain mms22, active compounds read low 0.992 | S. cerevisiae deletion strains, locus YLR330W, strain CHS5, active compounds read low 1.01 | S. cerevisiae deletion strains, locus YLR342W, strain FKS1 (second series), active compounds read low 1.02 | S. cerevisiae deletion strains, locus YLR342W, strain FKS1, active compounds read low 1.01 | S. cerevisiae deletion strains, locus YLR357W, strain rsc2, active compounds read low 1.01 | S. cerevisiae deletion strains, locus YLR370C, strain arc18, active compounds read low 0.997 | S. cerevisiae deletion strains, locus YLR371W, strain rom2, active compounds read low 1.04 | S. cerevisiae deletion strains, locus YLR384C, strain iki3, active compounds read low 1 | S. cerevisiae deletion strains, locus YLR418C, strain cdc73, active compounds read low 1.05 | S. cerevisiae deletion strains, locus YML016C, strain PPZ1, active compounds read low 1.02 | S. cerevisiae deletion strains, locus YML032C, strain rad52, active compounds read low 1.03 | S. cerevisiae deletion strains, locus YML120C, strain ndi1, active compounds read low 1.01 | S. cerevisiae deletion strains, locus YML124C, strain tub3, active compounds read low 1.03 | S. cerevisiae deletion strains, locus YMR058W, strain fet3, active compounds read low 1.01 | S. cerevisiae deletion strains, locus YMR078C, strain ctf18, active compounds read low 1.02 | S. cerevisiae deletion strains, locus YMR125W, strain sto1, active compounds read low 1.02 | S. cerevisiae deletion strains, locus YMR129W, active compounds read low 1.01 | S. cerevisiae deletion strains, locus YMR205C, strain PFK2, active compounds read low 0.979 | S. cerevisiae deletion strains, locus YMR223W, strain ubp8, active compounds read low 1.02 | S. cerevisiae deletion strains, locus YMR231W, strain pep5, active compounds read low 1.03 | S. cerevisiae deletion strains, locus YMR263W, strain SAP30, active compounds read low 1.01 | S. cerevisiae deletion strains, locus YMR307W, strain GAS1, active compounds read low 1 | S. cerevisiae deletion strains, locus YNL067W, strain RPL9B, active compounds read low 1.01 | S. cerevisiae deletion strains, locus YNL071W, strain lat1, active compounds read low 1.01 | S. cerevisiae deletion strains, locus YNL128W, strain TEP1, active compounds read low 1.01 | S. cerevisiae deletion strains, locus YNL153C, strain GIM3, active compounds read low 1.01 | S. cerevisiae deletion strains, locus YNL183C, strain NPR1, active compounds read low 0.891 | S. cerevisiae deletion strains, locus YNL209W, strain ssb2, active compounds read low 0.998 | S. cerevisiae deletion strains, locus YNL233W, strain BNI4, active compounds read low 1.02 | S. cerevisiae deletion strains, locus YNL248C, strain rpa49, active compounds read low 0.996 | S. cerevisiae deletion strains, locus YNL250W, strain rad50, active compounds read low 1.03 | S. cerevisiae deletion strains, locus YNL271C, strain bni1, active compounds read low 1.03 | S. cerevisiae deletion strains, locus YNL298W, strain CLA4, active compounds read low 1.03 | S. cerevisiae deletion strains, locus YNL307C, strain MCK1, active compounds read low 1.04 | S. cerevisiae deletion strains, locus YNL322C, strain KRE1 (second series), active compounds read low 1.05 | S. cerevisiae deletion strains, locus YNL322C, strain KRE1, active compounds read low 1 | S. cerevisiae deletion strains, locus YNR049C, strain mso1, active compounds read low 1.02 | S. cerevisiae deletion strains, locus YNR052C, strain pop2, active compounds read low 1.02 | S. cerevisiae deletion strains, locus YOL006C, strain TOP1, active compounds read low 1.07 | S. cerevisiae deletion strains, locus YOL012C, strain htz1 1.31 | S. cerevisiae deletion strains, locus YOL147C, strain pex11, active compounds read low 1.02 | S. cerevisiae deletion strains, locus YOR001W, strain rrp6, active compounds read low 0.987 | S. cerevisiae deletion strains, locus YOR061W, strain CKA2, active compounds read low 1.01 | S. cerevisiae deletion strains, locus YOR069W, strain VPS5, active compounds read low 1 | S. cerevisiae deletion strains, locus YOR070C, strain gyp1, active compounds read low 0.993 | S. cerevisiae deletion strains, locus YOR080W, strain dia2, active compounds read low 1.02 | S. cerevisiae deletion strains, locus YOR083W, strain WHI5, active compounds read low 1.01 | S. cerevisiae deletion strains, locus YOR106W, strain vam3, active compounds read low 0.948 | S. cerevisiae deletion strains, locus YOR136W, strain idh2, active compounds read low 1.02 | S. cerevisiae deletion strains, locus YOR144C, strain elg1, active compounds read low 1.02 | S. cerevisiae deletion strains, locus YOR184W, strain ser1, active compounds read low 1.04 | S. cerevisiae deletion strains, locus YOR231W, strain MKK1, active compounds read low 0.984 | S. cerevisiae deletion strains, locus YOR265W, strain rbl2, active compounds read low 1.03 | S. cerevisiae deletion strains, locus YOR270C, strain vph1, active compounds read low 0.931 | S. cerevisiae deletion strains, locus YOR290C, strain snf2, active compounds read low 1.08 | S. cerevisiae deletion strains, locus YOR316C, strain cot1, active compounds read low 1.02 | S. cerevisiae deletion strains, locus YPL051W, strain arl3, active compounds read low 1 | S. cerevisiae deletion strains, locus YPL055C, strain LGE1, active compounds read low 1.01 | S. cerevisiae deletion strains, locus YPL078C, strain atp4, active compounds read low 1 | S. cerevisiae deletion strains, locus YPL106C, strain sse1, active compounds read low 1.05 | S. cerevisiae deletion strains, locus YPL240C, strain hsp82, active compounds read low 1.01 | S. cerevisiae deletion strains, locus YPL241C, strain CIN2, active compounds read low 0.999 | S. cerevisiae deletion strains, locus YPL256C, strain CLN2, active compounds read low 0.992 | S. cerevisiae deletion strains, locus YPR119W, strain clb2, active compounds read low 1.02 | S. cerevisiae deletion strains, locus YPR141C, strain kar3, active compounds read low 1.03 | S. cerevisiae deletion strains, locus YPR163C, strain tif3, active compounds read low 1.04 | S. cerevisiae deletion strains, locus YPR167C, strain met16, active compounds read low 1.02 | S. cerevisiae deletion strains, strain wtn01, active compounds read low 1.05 | S. cerevisiae strains, strain wild type, active compounds read low 1.01
